In the supplement of paper PMC8728848:
Only a selection was taken, and the strongest signals are over-represented in it overall.

Assays:
Test in all cases: glycan array binding signal (z-score within array); higher = stronger binding
Conditions in all cases: glycan notation: IUPAC condensed, linker removed
[1] = target: Fuc(a1-2)Gal(b1-3)GlcNAc(b1-2)Man(a1-3)[Fuc(a1-2)Gal(b1-3)GlcNAc(b1-2)Man(a1-6)]Man(b1-4)GlcNAc(b1-4)GlcNAc
Method in brief: (§1)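 The binding signal is a Z-score computed within each array. Data were drawn from 3228 arrays in the Consortium for Functional Glycomics database, restricted to those with a known protein sequence. Scores were averaged over arrays of the same protein sequence at different concentrations or buffers, and over linkers, and negative values can be taken as non-binding.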

[2] = target: Fuc(a1-2)Gal(b1-4)Fuc(a1-3)]GlcNAc(b1-2)Man(a1-3)[Fuc(a1-2)Gal(b1-4)[Fuc(a1-3)]GlcNAc(b1-2)Man(a1-6)]Man(b1-4)GlcNAc(b1-4)GlcNAc
Method in brief: as §1

[3] = target: Fuc(a1-2)Gal(b1-4)GlcNAc
Method in brief: as §1

[4] = target: Fuc(a1-2)Gal(b1-4)GlcNAc(b1-2)Man(a1-3)[Fuc(a1-2)Gal(b1-4)GlcNAc(b1-2)Man(a1-6)]Man(b1-4)GlcNAc(b1-4)[Fuc(a1-6)]GlcNAc
Method in brief: as §1

[5] = target: Fuc(a1-2)Gal(b1-4)GlcNAc(b1-3)Gal(b1-4)GlcNAc(b1-2)Man(a1-3)[Fuc(a1-2)Gal(b1-4)GlcNAc(b1-3)Gal(b1-4)GlcNAc(b1-2)Man(a1-6)]Man(b1-4)GlcNAc(b1-4)GlcNAc
Method in brief: as §1

[6] = target: Fuc(a1-2)[Gal(a1-3)]Gal(b1-3)GlcNAc(b1-2)Man(a1-3)[Fuc(a1-2)[Gal(a1-3)]Gal(b1-3)GlcNAc(b1-2)Man(a1-6)]Man(b1-4)GlcNAc(b1-4)GlcNAc
Method in brief: as §1

[7] = target: Fuc(a1-2)[Gal(a1-3)]Gal(b1-3)GlcNAc(b1-6)GalNAc
Method in brief: as §1

[8] = target: Fuc(a1-2)[Gal(a1-3)]Gal(b1-4)Glc
Method in brief: as §1

[9] = target: Fuc(a1-2)[GalNAc(a1-3)]Gal(b1-4)GlcNAc(b1-2)Man(a1-3)[Fuc(a1-2)[GalNAc(a1-3)]Gal(b1-4)GlcNAc(b1-2)Man(a1-6)]Man(b1-4)GlcNAc(b1-4)[Fuc(a1-6)]GlcNAc
Method in brief: as §1

[10] = target: Fuc(a1-2)[GalNAc(a1-3)]Gal(b1-4)GlcNAc(b1-3)GalNAc
Method in brief: as §1

[11] = target: Fuc(a1-2)[GalNAc(b1-3)]Gal
Method in brief: as §1

[12] = target: Fuc(a1-3)[Gal(b1-4)]GlcNAc(b1-2)Man(a1-3)[Fuc(a1-3)[Gal(b1-4)]GlcNAc(b1-2)Man(a1-6)]Man(b1-4)GlcNAc(b1-4)[Fuc(a1-6)]GlcNAc
Method in brief: as §1

[13] = target: Fuc(a1-3)[Gal3S(b1-4)]Glc
Method in brief: as §1

[14] = target: Gal(a1-3)Gal(b1-3)GlcNAc(b1-2)Man(a1-3)[Gal(a1-3)Gal(b1-3)GlcNAc(b1-2)Man(a1-6)]Man(b1-4)GlcNAc(b1-4)GlcNAc
Method in brief: as §1

[15] = target: Gal(a1-4)Gal(b1-3)GlcNAc(b1-2)Man(a1-3)[Gal(a1-4)Gal(b1-3)GlcNAc(b1-2)Man(a1-6)]Man(b1-4)GlcNAc(b1-4)GlcNAc
Method in brief: as §1

[16] = target: Gal(b1-3)GalNAc(a1-3)[Fuc(a1-2)]Gal(b1-4)GlcNAc
Method in brief: as §1

[17] = target: Gal(b1-3)GlcNAc(b1-3)Gal(b1-4)GlcNAc(b1-2)Man(a1-3)[Gal(b1-3)GlcNAc(b1-3)Gal(b1-4)GlcNAc(b1-2)Man(a1-6)]Man(b1-4)GlcNAc(b1-4)GlcNAc
Method in brief: as §1

[18] = target: Gal(b1-3)GlcNAc(b1-3)Gal(b1-4)GlcNAc(b1-6)[Gal(b1-3)GlcNAc(b1-3)]Gal(b1-4)Glc
Method in brief: as §1

[19] = target: Gal(b1-3)GlcNAc(b1-6)GalNAc
Method in brief: as §1

[20] = target: Gal(b1-3)[Fuc(a1-4)]GlcNAc
Method in brief: as §1

[21] = target: Gal(b1-4)Glc6S
Method in brief: as §1

[22] = target: Gal(b1-4)GlcNAc(b1-2)Man(a1-3)Man(b1-4)GlcNAc(b1-4)GlcNAc
Method in brief: as §1

[23] = target: Gal(b1-4)GlcNAc(b1-3)Gal(b1-4)GlcNAc(b1-2)Man(a1-3)[Gal(b1-4)GlcNAc(b1-3)Gal(b1-4)GlcNAc(b1-2)Man(a1-6)]Man(b1-4)GlcNAc(b1-4)GlcNAc
Method in brief: as §1

[24] = target: Gal(b1-4)GlcNAc(b1-3)Gal(b1-4)GlcNAc(b1-2)Man(a1-3)[Gal(b1-4)GlcNAc(b1-3)Gal(b1-4)GlcNAc(b1-2)Man(a1-6)]Man(b1-4)GlcNAc(b1-4)[Fuc(a1-6)]GlcNAc
Method in brief: as §1

[25] = target: Gal(b1-4)GlcNAc(b1-3)Gal(b1-4)GlcNAc(b1-2)[Gal(b1-4)GlcNAc(b1-3)Gal(b1-4)GlcNAc(b1-6)]Man(a1-6)[Gal(b1-4)GlcNAc(b1-3)Gal(b1-4)GlcNAc(b1-2)Man(a1-3)]Man(b1-4)GlcNAc(b1-4)[Fuc(a1-6)]GlcNAc
Method in brief: as §1

[26] = target: Gal(b1-4)GlcNAc(b1-3)Gal(b1-4)GlcNAc(b1-3)Gal(b1-4)GlcNAc(b1-2)Man(a1-3)[Gal(b1-4)GlcNAc(b1-3)Gal(b1-4)GlcNAc(b1-3)Gal(b1-4)GlcNAc(b1-2)Man(a1-6)]Man(b1-4)GlcNAc(b1-4)GlcNAc
Method in brief: as §1

[27] = target: Gal(b1-4)GlcNAc(b1-3)Gal(b1-4)GlcNAc(b1-3)Gal(b1-4)GlcNAc(b1-2)[Gal(b1-4)GlcNAc(b1-3)Gal(b1-4)GlcNAc(b1-3)Gal(b1-4)GlcNAc(b1-6)]Man(a1-6)[Gal(b1-4)GlcNAc(b1-3)Gal(b1-4)GlcNAc(b1-3)Gal(b1-4)GlcNAc(b1-2)Man(a1-3)]Man(b1-4)GlcNAc(b1-4)[Fuc(a1-6)]GlcNAc
Method in brief: as §1

[28] = target: Gal(b1-4)GlcNAc(b1-3)Gal(b1-4)GlcNAc(b1-3)[Gal(b1-4)GlcNAc(b1-3)Gal(b1-4)GlcNAc(b1-6)]GalNAc
Method in brief: as §1

[29] = target: Gal(b1-4)GlcNAc(b1-3)Gal(b1-4)GlcNAc(b1-6)[Gal(b1-3)]GalNAc
Method in brief: as §1

[30] = target: Gal6S(b1-4)GlcNAc6S
Method in brief: as §1

B1: InvD YPIII (Yersinia pseudotuberculosis), B1JSC0 (protein)
chain: MIKYFSFFKKPEPIVGILPNRQSHHILPTHIRRVAWGTLLLQLFIPLSVSFSPAIAAMKASKADTMVSYSSTEPYVLGSGETVAMVAKKYGITVDELKKINIYRTFSRPFTALTTGDEIDIPRKASPFSVDNNKDNRLSVENTLAGHAVAGATALSNGDVAKSGERMVRSAASNEFNNSAQQWLSQFGTARVQLNINDDFHLDGSAADVLIPLYDNEKSILFTQLGARNKDSRNTVNMGAGVRTFQGNWMYGANTFFDNDLTGKNRRIGVGAEAWTDYLKLSANNYFGITDWHQSRDFIDYNERPANGYDLRAEAYLPSYPQLGGKAMYEKYRGDDVALFGKDNRQKNPHAITAGVNYTPIPLVTIGAEHRAGKGGQNDSNINFQLNYRLGETWQSHIDPSAVAASRTLAGSRYDLVERNNHIVLDYQKQNLVRLSLPDSLAGDPFSQLSVTAQVTATHGLERIDWQSAELMAAGGVLKQTSKNGLEITLPEYQMNRTGGNSYILNAIAYDTQGNASSQASMLITVNAQKINIANSTLVAVPINIEANNSDTSVVTLTLKDDNNIPVTGQDVTFLSPLGTLSAMTDSGNGVYTATLTAGTVSGTTAVSSNINGSALDMTPATVTLNGNSGELSITHSMLVAAPVNIEANGSDTSVVTLTLRDSNNNPVTGQTVTFAGTLGTLGAVTEGSSGVYTATLTAGIMVGTSSITASVNSTALGVTPATVTLNGDSGNLSTTNSTLVAAPVNIEANSSDTSVVTLTLRDNNNNPVTGQTVVFTSTLGTLGNVTEQASGVYTATLTAGTVSGVASLSVSVGGNALGVTPATVTLNGDSGNLSTTNSTLVAAPVNIEANSSDTSVVTLTLRDNNNNPVTGQTVNFAGTLGTLGTVSEGSSGVYTTTLTAGTVAGVASLSVNVGGNALGVTPATVTLNGNSGNLSATNSTLVAAPVNIEANSSDTSVVTLTLRDNNNNPVTGQTVAFTSTLGTLGNVTEQASGVYTATLTAGTVSGVASLSVSVNSNALGVTPATVTLNGDSGNLSTTNSTLVAAPVNIEANSSDTSVVTLTLRDNNNNPVTGQTVAFTSTLGTLGNVTEQASGLYTATLTAGTVSGVASLSVNVGGNALGVTPATVTLNGDSGNLSATNSTLVAAPVNIEANSSDTSVVTLTLRDNNNNPVTGQTVAFTSTLGTLGNVTEQASGLYTATLTAGTVSGVASLSVNVGGTALGVTPATVTLNGDSGNLSTTNSTLVAAPVNIEANSSDTSVVTLTLRDNNNNPVTGQTVAFTSTLGTLGNVTEQASGLYTATLTAGTVSGVASLSVSVNSTALGVTPATVTLNGDSGNLSTTNSTLVAAPVNIEANSSDTSVVTLTLRDNNNNPVTGQTVAFTSTLGTLGNVTEQASGVYTATLTAGTVAGVASLSVNVGGNALGVTPATVTLNGDSGNLSTTNSTLVAAPVNIEANSSDTSVVTLTLRDNNNNPVTGQTVAFTSTLGTLGNVTEQASGVYTATLTAGTVSGVASLSVSVGSSALGVTPATVTLNGDSGNLSTTNSTLVAAPVNIEANNSDTSVVTLTLRDNNNNPVTGQTVAFTSTLGTLGNVTEQASGVYTATLTAGTVSGVASLSVSVNSNALGVTPATVTLNGDSGNLSTTNSTLVAAPVNIEANSSDTSVVTLTLRDNNNNPVTGQTVVFTSTLGTLGNVTEQASGLYTATLTAGTVSGVASLSVSVGGNALGVTGNITLAPGALDAARSILAVNKPSINADDRIGSTITFTAQDAQGNAITGLDIAFMTDLENSQIMTLVDHNDGTYTANINGTQTGIANIAVQSSGATIAGLAATMVTITPGAWNTTQATPVMTVALPITTCQSSSGVYKRYYIGIVTHELYDNYGNEISGILTYNLGAGRYTTVTSQNSSVSGSNGLTRRSNSPVSHFILTSDAYTSQAACYAERIANVNVTITVTAITDDFKTSAVNKVFILGTGSN
[1]
  glycan array binding signal (z-score): 0.001
[2]
  glycan array binding signal (z-score): 1.36
[3]
  glycan array binding signal (z-score): -0.154
[4]
  glycan array binding signal (z-score): 0.037
[5]
  glycan array binding signal (z-score): -0.232
[6]
  glycan array binding signal (z-score): -0.164
[7]
  glycan array binding signal (z-score): 0.218
[8]
  glycan array binding signal (z-score): -0.359
[9]
  glycan array binding signal (z-score): 0.113
[10]
  glycan array binding signal (z-score): -0.306
[11]
  glycan array binding signal (z-score): 0.063
[12]
  glycan array binding signal (z-score): -0.147
[13]
  glycan array binding signal (z-score): -0.259
[14]
  glycan array binding signal (z-score): 0.213
[15]
  glycan array binding signal (z-score): 0.015
[16]
  glycan array binding signal (z-score): -0.102
[17]
  glycan array binding signal (z-score): -0.358
[18]
  glycan array binding signal (z-score): -0.192
[19]
  glycan array binding signal (z-score): -0.16
[20]
  glycan array binding signal (z-score): -0.119
[21]
  glycan array binding signal (z-score): -0.213
[22]
  glycan array binding signal (z-score): -0.355
[23]
  glycan array binding signal (z-score): 10.1
[24]
  glycan array binding signal (z-score): 2.01
[25]
  glycan array binding signal (z-score): 1.88
[26]
  glycan array binding signal (z-score): 1.59
[27]
  glycan array binding signal (z-score): 1.62
[28]
  glycan array binding signal (z-score): 1.71
[29]
  glycan array binding signal (z-score): 1.51
[30]
  glycan array binding signal (z-score): -0.131
